Results on ten molecules are retold here after PubChem BioAssay (NCI).

Experiment [1] in a line: NCI Yeast Anticancer Drug Screen. Data for the rad50 strain (AID 155).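 Note: 0% = growth of vehicle-only cultures of the same strain.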 As to conditions: S. cerevisiae rad50 strain growth inhibition, hits give high values. The method in brief:
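A DNA repair-deficient yeast mutant serves as the test organism; compound-induced growth inhibition is calculated against vehicle-treated cells.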

Experiment [2] is described as follows: NCI Yeast Anticancer Drug Screen. Data for the mec2-1 strain (AID 157). Particulars: S. cerevisiae mec2-1 strain, hits give high values. The method in brief:
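Strain: mec2-1 (DNA repair/cell cycle alteration). Compound exposure, then growth measured; inhibition expressed relative to vehicle.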

The nature of experiment [3]: NCI Yeast Anticancer Drug Screen. Data for the sgs1 mgt1 strain (AID 161).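 Note: 0% = growth of cultures given vehicle only.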 As to conditions: S. cerevisiae sgs1 mgt1 strain, hits give high values. The method in brief:
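Test agents were incubated with a DNA-repair-mutant yeast strain. Growth was then read and compared against vehicle-treated controls.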

A short description of experiment [4]: NCI Yeast Anticancer Drug Screen. Data for the bub3 strain (AID 167). As to conditions: S. cerevisiae bub3 mutant strain, hits give high values. The method in brief: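 Inhibition values come from growth of compound-treated mutant yeast normalised to vehicle-treated controls.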
Experiment [5] in a line: NCI Yeast Anticancer Drug Screen. Data for the mlh1 rad18 strain (AID 175). As to conditions: S. cerevisiae mlh1 rad18 strain growth inhibition, hits give high values. The method in brief: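 Read-out is yeast growth inhibition, calculated against vehicle-only controls. The compound was applied to a strain engineered with DNA damage repair alterations.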
Experiment [6] can be described thus: NCI Yeast Anticancer Drug Screen. Data for the cln2 rad14 strain (AID 165).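 Note: 0% = growth equal to vehicle treated cultures.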 Particulars: S. cerevisiae cln2 rad14 strain, hits give high values. The method in brief: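 Compounds are applied to the cln2 rad14 yeast strain, and growth is then compared with that of vehicle-treated cultures to give inhibition.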
Setting [7] is: at 5.0 µM (retest, dose inferred, filed as 0.5).
[8] abbreviates: at 50.0 µM (retest, dose inferred, filed as 5.0).

About 79,000 compounds went through this panel and 15% of them were active in at least one assay; those are over-represented in the sample as a whole. Unmarked numbers belong to inactive results. Active and inactive are the calls of the source. Cut-off read from the data, not from the text of the source: active = growth inhibition above about 70%; inactive = the rest. *1 amine or outer side, *2 acyl side, *3 side chain or, on linkers, in order; H or OH if unused. Where a SMILES comes first, the peptide text is derived from it. Bridges are numbered along the chain shown (N, C = ends). [ ]: non-standard residue; d: D form. The star is where a group is joined. ξ: configuration not given here. ξOrn(4,5-diOH) = O=C(C(CC(O)C(O)N[*:3])N[*:1])[*:2]; ξhTyr(βξ-OH,γξ-OH) = NC(C(=O)O)C(O)C(O)c1ccc(O)cc1; ξPro(3ξ-OH,4ξ-Me) = CC1CNC(C(=O)O)C1O; X1 = CCCCC/C=C/C/C=C\CCCCCCCC(=O)*; Hyp = O=C(O)[CH]1C[CH](O)CN1

With `Cc1ccc2c(c1)nc1n2C(N)=Nc2ccccc2S1`, the growth inhibition in experiment [1] (setting [7]) was 14%; in experiment [1] (setting [8]), 47%; in experiment [1] (at 50.0 µM), 65.5%; in experiment [2] (setting [7]), -14%; in experiment [2] (setting [8]), 28%; in experiment [2] (at 50.0 µM), 45.3%. Also, the growth inhibition in experiment [3] (setting [7]) was -5%; in experiment [3] (setting [8]), 45%; in experiment [3] (at 50.0 µM) it was 68.6%; in experiment [4] (setting [7]), -16%; in experiment [4] (setting [8]) it was 47%; in experiment [4] (at 50.0 µM), 75.2% (active). In addition, the values for the growth inhibition in experiment [5] (setting [7]), in experiment [5] (setting [8]) and in experiment [5] (at 50.0 µM) were 0%, 40% and 57.2%, respectively.
Consider `CC(C)N(C(=O)C12C3C4C5(C#N)C3C1(C#N)C5C42I)C(C)C` (stereo not given), for which the growth inhibition in experiment [1] (setting [7]) is 41%; in experiment [1] (setting [8]), 41%; in experiment [1] (at 50.0 µM) it was 82% (active); in experiment [2] (setting [7]), 22%; in experiment [2] (setting [8]) it was 22%; in experiment [2] (at 50.0 µM) it was 48%. The growth inhibition in experiment [3] (setting [7]) is 13%; in experiment [3] (setting [8]), 13%; in experiment [3] (at 50.0 µM), 31.6%; in experiment [4] (setting [7]), 17%; in experiment [4] (setting [8]), 17%; in experiment [4] (at 50.0 µM), 91.5% (active). For the same molecule, the values for the growth inhibition in experiment [5] (setting [7]), in experiment [5] (setting [8]) and in experiment [5] (at 50.0 µM) were 11%, 11% and 46.4%, respectively.
Take `O=C1c2ccccc2C(=O)c2cc(S(=O)(=O)Cl)ccc21`: the growth inhibition in experiment [1] (setting [7]) is 68%; in experiment [1] (setting [8]), 99% (active); in experiment [1] (at 50.0 µM), 76.1% (active); in experiment [2] (setting [7]), 97% (active); in experiment [2] (setting [8]), 99% (active); in experiment [2] (at 50.0 µM) it was 60.9%. In addition, the growth inhibition in experiment [3] (setting [7]) was 94% (active); in experiment [3] (setting [8]), 98% (active); in experiment [3] (at 50.0 µM) it was 69.2%; in experiment [6] (setting [7]) it was 55%; in experiment [6] (setting [8]) it was 99% (active); in experiment [6] (at 50.0 µM) it was -49.5%. In addition, the growth inhibition in experiment [5] (setting [7]) is 59%; in experiment [5] (setting [8]), 99% (active); in experiment [5] (at 50.0 µM), 75.8% (active).
Regarding `O=C(Oc1c(I)ccccc1=O)c1ccc([N+](=O)[O-])cc1`, the growth inhibition in experiment [1] (setting [7]) is 39%; in experiment [1] (setting [8]) it was 98% (active); in experiment [1] (at 50.0 µM), 99.2% (active); in experiment [2] (setting [7]), 57%; in experiment [2] (setting [8]), 99% (active); in experiment [2] (at 50.0 µM) it was 99.3% (active). Also, the growth inhibition is 73% (active) in experiment [3] (setting [7]); 99% (active) in experiment [3] (setting [8]); 99.3% (active) in experiment [3] (at 50.0 µM); 13% in experiment [6] (setting [7]); 98% (active) in experiment [6] (setting [8]); 99.2% (active) in experiment [6] (at 50.0 µM). In addition, the growth inhibition in experiment [5] (setting [7]) is 94% (active); in experiment [5] (setting [8]), 99% (active); in experiment [5] (at 50.0 µM) it was 99.5% (active).
Regarding `O=C(Nc1ccc(Cl)cc1)Nc1nnc2nc(C(C(=O)/C=C/c3ccccc3)c3nc4nnc(NC(=O)Nc5ccc(Cl)cc5)n4[nH]c3=O)c(=O)[nH]n12`, the growth inhibition in experiment [1] (setting [7]) is -8%; in experiment [1] (setting [8]), 11%; in experiment [1] (at 50.0 µM), 48.5%; in experiment [2] (setting [7]) it was -7%; in experiment [2] (setting [8]) it was -3%; in experiment [2] (at 50.0 µM), 48%. The growth inhibition in experiment [3] (setting [7]) is 4%; in experiment [3] (setting [8]), 2%; in experiment [3] (at 50.0 µM), 46.6%; in experiment [6] (setting [7]), -8%; in experiment [6] (setting [8]), 2%; in experiment [6] (at 50.0 µM) it was 28.6%. For the same molecule, the growth inhibition was -11% in experiment [4] (setting [7]); 7% in experiment [4] (setting [8]); 39.5% in experiment [4] (at 50.0 µM); -6% in experiment [5] (setting [7]); 8% in experiment [5] (setting [8]); 63.2% in experiment [5] (at 50.0 µM).
As to `COc1cc2c(cc1OC)C(N(C)C)C(c1ccccc1)=C2Cl` (stereo not given), the growth inhibition in experiment [1] (setting [7]) was 0%; in experiment [1] (setting [8]), 96% (active); in experiment [1] (at 50.0 µM) it was 91.2% (active); in experiment [2] (setting [7]) it was -28%; in experiment [2] (setting [8]), 99% (active); in experiment [2] (at 50.0 µM) it was 93.5% (active). Further, the growth inhibition in experiment [3] (setting [7]) was 1%; in experiment [3] (setting [8]), 96% (active); in experiment [3] (at 50.0 µM), 92.2% (active); in experiment [6] (setting [7]), 14%; in experiment [6] (setting [8]), 98% (active); in experiment [6] (at 50.0 µM) it was 91.5% (active). For the same molecule, the growth inhibition in experiment [4] (setting [7]) is 25%; in experiment [4] (setting [8]) it was 98% (active); in experiment [4] (at 50.0 µM), 90.8% (active); in experiment [5] (setting [7]), 7%; in experiment [5] (setting [8]), 99% (active); in experiment [5] (at 50.0 µM) it was 90.4% (active).
With `Cc1ccc(C(=O)C(CN(C)C)CN(C)C)cc1C`, the growth inhibition in experiment [1] (setting [7]) is 29%; in experiment [1] (setting [8]) it was 83% (active); in experiment [1] (at 50.0 µM) it was 87.6% (active); in experiment [2] (setting [7]), 12%; in experiment [2] (setting [8]), 90% (active); in experiment [2] (at 50.0 µM) it was 90.2% (active). Also, the growth inhibition in experiment [3] (setting [7]) was 9%; in experiment [3] (setting [8]), 88% (active); in experiment [3] (at 50.0 µM), 90.1% (active); in experiment [6] (setting [7]), 24%; in experiment [6] (setting [8]), 51%; in experiment [6] (at 50.0 µM) it was 58.1%. For the same molecule, the growth inhibition in experiment [4] (setting [7]) is 20%; in experiment [4] (setting [8]), 94% (active); in experiment [4] (at 50.0 µM) it was 87.5% (active); in experiment [5] (setting [7]), 14%; in experiment [5] (setting [8]), 91% (active); in experiment [5] (at 50.0 µM) it was 87.8% (active).
Take `Cc1ccc2nc(N/N=C/c3cccc(C)n3)cc(C)c2c1`: the growth inhibition was 8% in experiment [1] (setting [7]); 62% in experiment [1] (setting [8]); 89.3% (active) in experiment [1] (at 50.0 µM); -2% in experiment [2] (setting [7]); 37% in experiment [2] (setting [8]); 21.2% in experiment [2] (at 50.0 µM). Also, the growth inhibition in experiment [3] (setting [7]) is 6%; in experiment [3] (setting [8]), 80% (active); in experiment [3] (at 50.0 µM), 89.8% (active); in experiment [6] (setting [7]), -8%; in experiment [6] (setting [8]) it was 61%; in experiment [6] (at 50.0 µM), 74.9% (active). The growth inhibition was -11% in experiment [4] (setting [7]); 57% in experiment [4] (setting [8]); 73.1% (active) in experiment [4] (at 50.0 µM); 4% in experiment [5] (setting [7]); 64% in experiment [5] (setting [8]); 84.3% (active) in experiment [5] (at 50.0 µM).
As for `CC(=O)OC12CCC3C4CC=C5CC(O)CCC5(C)C4C(=O)C3C1(C)N1CC(C)CC(O)C1C2C` (stereo not given), the growth inhibition is 7% in experiment [1] (setting [7]); 40% in experiment [1] (setting [8]); 74.5% (active) in experiment [1] (at 50.0 µM); 10% in experiment [2] (setting [7]); 42% in experiment [2] (setting [8]); 59.5% in experiment [2] (at 50.0 µM). For the same molecule, the growth inhibition in experiment [3] (setting [7]) is 5%; in experiment [3] (setting [8]), 68%; in experiment [3] (at 50.0 µM) it was 62.2%; in experiment [6] (setting [7]) it was 18%; in experiment [6] (setting [8]) it was 62%; in experiment [6] (at 50.0 µM), 56.9%. Moreover, the growth inhibition is 16% in experiment [4] (setting [7]); 74% (active) in experiment [4] (setting [8]); 64.2% in experiment [4] (at 50.0 µM); -23% in experiment [5] (setting [7]); 59% in experiment [5] (setting [8]); 47% in experiment [5] (at 50.0 µM).
Turning to `CCCCC/C=C/C/C=C\CCCCCCCC(=O)NC1CC(O)C(O)NC(=O)C2C(O)C(C)CN2C(=O)C(C(C)O)NC(=O)C(C(O)C(O)c2ccc(O)cc2)NC(=O)C2CC(O)CN2C(=O)C(C(C)O)NC1=O` (stereo not drawn) (X1-[ξOrn(4,5-diOH)]T[Hyp][ξhTyr(βξ-OH,γξ-OH)]T[ξPro(3ξ-OH,4ξ-Me)]; lactam 1-C; configuration not given here), the growth inhibition in experiment [1] (setting [7]) is 3%; in experiment [1] (setting [8]) it was 93% (active); in experiment [1] (at 50.0 µM) it was 89% (active); in experiment [2] (setting [7]) it was 51%; in experiment [2] (setting [8]), 98% (active); in experiment [2] (at 50.0 µM) it was 90.8% (active). Besides, the growth inhibition is 51% in experiment [3] (setting [7]); 93% (active) in experiment [3] (setting [8]); 90.3% (active) in experiment [3] (at 50.0 µM); 9% in experiment [6] (setting [7]); 95% (active) in experiment [6] (setting [8]); 83.8% (active) in experiment [6] (at 50.0 µM). Moreover, the growth inhibition in experiment [5] (setting [7]) was 40%; in experiment [5] (setting [8]), 96% (active); in experiment [5] (at 50.0 µM) it was 88.6% (active).
